# Screens as filed in PubChem.
# This is a sample that favours compounds with a hit; in the whole collection about 21% have one here.
# CHX counter = counter-screen hit for Shiga toxin inhibitors, cycloheximide | cell reporter, cycloheximide protein synthesis inhibition counterscreen | max response, % | 300,000 compounds, 12% hits | AID 2314; in the data active = max response mostly above about 13%, no sharp cut-off; inactive = mostly below about 14%; note: read at 38.3 µM for the half of the compounds with a filed dose; 0% is about no effect
# Pf growth 48h = P. falciparum growth inhibition at 48 hours (one generation) | 310,000 compounds, 5.9% hits | P. falciparum luciferase growth in erythrocytes, 48 h | Potency, µM (highest dose often 28.7 µM), inactives show at the highest dose activity change, negative = inhibition, hits mostly inhibitors; note: potency is the fitted concentration of half-maximal effect; % is set by controls: 0 for no effect and ±100 for the full control effect
#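 A one-generation exposure of luciferase-tagged malaria parasites in RPMI 1640/Albumax erythrocyte culture, 37 C and 5% CO2. Inhibition is inferred from decreased luminescence after adding detection reagent.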
# Shiga inhibitor = blocks Shiga toxin action in Vero cells | Vero cells, Shiga toxin protein synthesis inhibition reporter | inhibition, % at 38.7 µM | 290,000 compounds, 9.2% hits | AID 2315; in the data active = inhibition mostly above about 28%, no sharp cut-off; inactive = mostly below about 43%; note: 0% is about no effect
# HCV inh = HCV inhibition; Huh7.5.1 HCVcc-Cre infection, luciferase reporter, 44 h; Potency, µM (top dose mostly 41.8 µM), for inactives: at the top dose activity change, negative = inhibition, hits mostly inhibitors; 340,000 compounds, 3.4% hits; AID 651820; note: potency is the fitted concentration of half-maximal effect; % is set by controls: 0 for no effect and ±100 for the full control effect
#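 Reporter virus HCVcc-Cre (~0.5 moi) infects cells exposed to compound; seeding density 1,000 cells/well with 4 h settling beforehand. Luminescence, 15 sec read, taken 44 h post-infection following a 15 min RT substrate incubation.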
# Pf growth 96h = P. falciparum growth inhibition at 96 hour, primary screen for plastid delayed-death inhibitors; P. falciparum luciferase reporter growth, 96 h; Potency, µM (series often up to 28.7 µM), for the others: at the highest dose activity change, negative = inhibition, hits mostly inhibitors; AID 504834; 320,000 compounds, 6.9% hits; note: potency is the fitted concentration of half-maximal effect; % is set by controls: 0 for no effect and ±100 for the full control effect
#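 Two parasite generations (96 h, 37 C, 5% CO2) of compound exposure in infected erythrocytes (0.05% parasitemia, 2% hematocrit). Luciferase-reporter P. falciparum; decreased luminescence indicates inhibited growth, aimed at apicoplast-acting delayed death.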
# HCMV inh = inhibitors of human cytomegalovirus; activity change, negative = inhibition, % at 57.5 µM; HFF cells, HCMV-luciferase reporter, 72 h; active compounds read low; 410,000 compounds, 4.5% hits; AID 1259415; in the data active = activity change below about -60%; inconclusive = no clear call, values can overlap the other calls; inactive = above about -39%; note: % is set by controls: 0 for no effect and ±100 for the full control effect
#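 Luciferase read-out from HCMV-luciferase-infected HFFs (MOI 1 PFU/cell) 72 h post infection at 37C; compounds added after 16 h cell attachment; activity normalized between buffer-only basal and Salinomycin (10uM) inhibitor controls.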
# Starred values were filed as active, the others as inactive; u = inconclusive; x = not tested or not shown; [ ] = dose if it differs, or a comment. Unless noted, calls come from the whole dose curve; as a rule, active = well fitted inhibition curve with a large enough effect; inconclusive = small, poorly fitted or top-dose-only effect, or another doubt; inactive = no such curve, though single readings can be large or run the other way.
SMILES,CHX counter,Pf growth 48h,Shiga inhibitor,HCV inh,Pf growth 96h,HCMV inh
COc1ccc2oc(-c3ccc(C)c(NC(=O)c4ccc5c(c4)OCCO5)c3)nc2c1,x,x,x,x,x,122
C=CCn1c(O)c(C(C)=Nc2ccc(N(CC)CC)cc2)c(=O)[nH]c1=O,-2,u,-11,u,u,39
O=C(Cc1coc2ccc3ccccc3c12)NCc1ccccc1,6,x,14,10µM*,u,-7
O=C(Nc1ccc(C(=O)O)cc1)/C(=C\c1ccc2c(c1)OCO2)NC(=O)c1ccc(Br)cc1,39*,20%,-5,1%,-7%,-4
CCC1Oc2ccccc2N(CC(=O)NCc2ccccc2)C1=O (stereo unspecified),x,x,x,x,x,2
CCn1c(NC(=O)c2ccc(COc3ccc(C)cc3[N+](=O)[O-])o2)nc2ccccc21,-3,x,-13,6%,-21%,-63*
CC1Cc2ccccc2N1C(=O)CSc1nc(-c2ccccc2)cs1 (stereo unspecified),8,u,21,-9%,10µM*,-36
Cc1cc(C)n(-c2ccc(C(=O)C(C#N)c3nc4ccccc4n3C)cc2)n1 (stereo unspecified),-3,18%,10,-20%,9.3µM*,-21
CCOC(=O)c1c(NC(=O)CSc2nnc(-c3ccccc3C)n2C)sc(C(C)=O)c1C,-2,u,-5,10µM*,x,-35
CCOc1ccc(OCC)c(NS(=O)(=O)c2c(C(=O)N3CCCCCC3)c(C)n(C)c2C)c1,x,x,x,x,x,-1
CCCCOc1ccc(CCN)cc1Cl,34*,5%,20,u,31%,-60*
COc1ccc(C2CC(c3ccccc3)=NN2C(=O)c2ccc(F)cc2)cc1 (stereo unspecified),11,12µM*,-2,14%,-24%,-13
C[C@H]1CN([C@@H](C)CO)S(=O)(=O)c2ccc(Br)cc2O[C@H]1CN(C)C(=O)c1cccc(F)c1,x,x,x,x,x,2
Cc1ccccc1N=Nc1c(C)[nH]n(-c2ccccc2)c1=O,-4,-1%,8,18%,38%,x
CN(C)c1ccnc(Oc2ccc(C(C)(C)C)cc2)c1C#N,37*,u,73*,u,u,-1
COCc1ccc(C(=O)N2CCCC(CCC(=O)NCc3ccccc3F)C2)o1 (stereo unspecified),9,-5%,8,1%,u,-19
Cn1c(SCc2cccc(Br)c2)nc2ccccc2c1=O,1,-5%,-5,22µM*,u,-30
CSC1=NNC(c2ccc(C(C)(C)C)cc2)=NN1,33*,34%,96*,4%,-26%,17
COc1cc(/C=N/N=C(\N)c2nonc2N)cc(OC)c1O,47*,71%,79*,-3%,52%,0
Cc1ccc(-c2onc3ccc(C4OCCO4)cc23)cc1,14*,319%,71*,u,u,-27
Cc1ccccc1OCCC(=O)N(CC(C)C)c1c(N)n(Cc2ccccc2)c(=O)[nH]c1=O,x,12µM*,x,-4%,u,u
Cc1cc2ccccn2c1C(=O)c1ccccc1F,6,11%,22,u,34%,9
COc1ccc(C(=O)NCc2ccc3c(c2)OCO3)cc1S(=O)(=O)N(C)Cc1ccccc1,-2,1%,-8,u,-16%,-5
Cc1cc(N2CCOCC2)nc2ccc(NC(=O)C3CCCCC3)cc12,x,x,x,x,x,5
Cc1cccc(C(=O)O/N=C(\N)Cc2ccc([N+](=O)[O-])cc2)c1,11,u,21,u,u,68
SMILES,CHX counter,Pf growth 48h,Shiga inhibitor,HCV inh,Pf growth 96h,HCMV inh
Cn1c(Cc2ccccc2)nc2cnc(Nc3cccc(C(F)(F)F)c3)cc21,x,x,x,x,x,14
Cc1oc2ccc(O)cc2c1C(=O)OC(C)C,22*,64%,55,u,-33%,4
O=C1NC(=S)NC(=O)C1=Cc1cccn1-c1ccc(O)cc1,-4,0%,31,u,14%,-99*
CCCSc1nnc2c(n1)OC(CC)N(C(C)=O)c1ccccc1-2 (stereo unspecified),x,x,x,x,x,9
O=C(CCNC(=O)N1CC(=O)Nc2ccccc21)Nc1ccc(F)c(Cl)c1,1,6%,-4,-5%,-29%,12
C[C@]12C(=O)N(c3cccc(Cl)c3)C(=O)N1[C@H]1c3ccccc3OC[C@@H]1[C@H]2c1ccccc1,1,0%,1,-1%,10µM*,x
CCOc1cccc2sc(N(CCN(CC)CC)C(=O)c3ccc(S(=O)(=O)N4CCCCC4)cc3)nc12,-5,u,-13,4%,-7%,-15
Cc1cccc(CNC(=O)CN2C(=O)CCn3nc(-c4cn(C)c5ccccc45)cc32)c1,x,x,x,x,x,22
CC(C)C[C@H]1CNC(=S)N1C[C@H]1CCCN1C[C@H](Cc1ccc(O)cc1)N1C[C@H](CC(C)C)N(CCc2ccccc2)C1=S,x,x,x,x,x,-25
COc1ccc(S[C@]2(C(=O)N(C)C)CC(=O)N(c3ccc4ccccc4c3)[C@@H]2c2ccc(OC)cc2)cc1,x,x,x,x,x,19
CCOc1ccc(NC(=O)C(CC)n2nc(C)c3c(C)n(-c4ccccc4)nc3c2=O)cc1 (stereo unspecified),-9,u,-5,-5%,13µM*,8
Cc1ccc(-c2nc(NCc3ccco3)n(S(C)(=O)=O)n2)cc1,-2,20%,-8,-14%,u,25
COc1ccc(/C=C2\SC(=O)N(CC(=O)Nc3ccccc3O)C2=O)cc1OC,20,u,-6,-16%,5%,95
O=C(O)CCCC(=O)N(Cc1ccccc1)Cc1ccccc1,-1,x,14,10%,x,10
COc1ccc(-c2ccc(SCC(=O)Nc3cc(C)on3)nn2)cc1OC,22*,35%,100*,-22%,104%,67
O=c1c(-c2ccccc2)n[nH]c2ccccc12,74*,26%,72*,-26%,x,82
CCOc1ccc(-c2nnc(NC(=O)CCCOc3cccc(C)c3)o2)cc1,26*,63%,70*,u,u,23
COc1ccc(NS(=O)(=O)c2cc(NC(=O)Cn3cnc4c3c(=O)n(C)c(=O)n4C)ccc2C)cc1,-1,u,-11,u,-32%,-26
